Bioassay records as filed in PubChem.
KDM4E inh = inhibitors of human JMJD2E histone demethylase. JMJD2E catalytic domain, FDH-coupled NADH fluorescence (FDH is formaldehyde dehydrogenase). B2RXH2. Potency, µM (top dose mostly 57.1 µM), usual class: inhibitors. 1.6% of 230,000 active; active = well fitted inhibition curve with a large enough effect, not every such curve was filed as active; inconclusive = small, poorly fitted or top-dose-only effect, or another doubt; inactive = no such curve, though single readings can be large or run the other way; note: nearly all actives have a fitted effect of over 50% in size
Target sequence (B2RXH2 1-337 limits assumed): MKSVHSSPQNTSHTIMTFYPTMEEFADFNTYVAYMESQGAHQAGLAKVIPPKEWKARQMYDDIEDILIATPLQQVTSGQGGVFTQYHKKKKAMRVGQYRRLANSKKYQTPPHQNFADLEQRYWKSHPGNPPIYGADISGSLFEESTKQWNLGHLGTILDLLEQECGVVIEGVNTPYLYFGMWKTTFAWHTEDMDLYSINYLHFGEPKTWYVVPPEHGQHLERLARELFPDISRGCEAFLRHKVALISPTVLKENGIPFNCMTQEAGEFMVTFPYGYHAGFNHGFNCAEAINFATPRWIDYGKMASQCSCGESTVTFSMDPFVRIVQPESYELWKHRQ
Tau fibril ThT = inhibitors of human tau fibril formation, thioflavin T binding. P10636. recombinant tau K18 P301L, heparin-induced fibrillization, ThT fluorescence. Potency, µM (titrated, usually from 57.4 µM), hits mostly inhibitors. 2.1% of 270,000 active; note: nearly all actives have a fitted effect of over 55% in size
Target sequence (P10636 561-689 P618L limits assumed): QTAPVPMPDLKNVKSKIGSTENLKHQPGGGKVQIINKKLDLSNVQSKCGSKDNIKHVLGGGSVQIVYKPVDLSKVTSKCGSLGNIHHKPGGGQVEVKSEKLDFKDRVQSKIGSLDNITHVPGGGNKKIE
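Tau K18 P301L fragment (15 uM unlabeled plus 0.24 uM Alexa 594-labeled) in 100 mM sodium acetate pH 7 with compound, fibrillization induced by 20 uM heparin for 6 hr at 37 C. Thioflavin T (30 uM) added, fluorescence read after 1 hr (ex 450, em 510 nm).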
Tau fibril FP = blocks human tau fibril formation measured by polarization; P10636; K18 P301L tau heparin fibrillization, Alexa594 FP, 6 h; Potency, µM (doses to about 57.7 µM), hits mostly inhibitors; 0.39% of 280,000 active; AID 1468; note: nearly all actives have a fitted effect of over 55% in size
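Read-out: fluorescence polarization of Alexa 594-labeled tau (0.24 uM), 555 nm excitation, 632 nm emission. Mixtures held 15 uM unlabeled K18 P301L, compound and 20 uM heparin, pH 7 acetate buffer, incubated 6 hr at 37 C.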
TRb SRC2 PPI = disrupts binding of human TR beta to SRC2; TRbeta-SRC2 peptide binding, fluorescence polarization; receptor liganded with 1 µM T3; AID 1469; 0.065% of 280,000 active; Potency, µM (series often up to 106 µM), hits mostly inhibitors; note: nearly all actives have a fitted effect of over 50% in size
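Binding of a 20-amino-acid Texas Red SRC2 peptide (20 nM) to TRb ligand-binding domain (0.6 uM) with agonist T3 at 1 uM was followed by fluorescence polarization after a 5 hr room-temperature incubation.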
TexasRed fluor = alters Texas Red total fluorescence, flagging assay interference | TRb/SRC2 Texas Red total fluorescence interference | Potency, µM (series often up to 106 µM) | 0.29% of 280,000 active | AID 1479; active = well fitted curve in either direction with a large enough effect; inconclusive = small, poorly fitted or top-dose-only effect
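Human TRβ ligand-binding domain (0.6 uM) and Texas Red SRC2 peptide (20 nM) in Tris buffer with 1 uM T3 and 5% DMSO were incubated with pinned compound for 5 hr at ambient temperature. Total fluorescence was computed as S + 2P (555/632 nm).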
Tau fluor cs = counter-screen for tau fibril formation inhibitors | Potency, µM (top dose mostly 57.7 µM) | tau K18 P301L (four-repeat tau fragment) Alexa594 fluorescence, heparin fibrillization | 0.93% of 280,000 active; note: nearly all actives have a fitted effect of over 55% in size
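Human K18 P301L tau (15 uM unlabeled plus 0.24 uM Alexa 594-labeled, final) in 100 mM sodium acetate pH 7 was mixed with compound and 20 uM heparin and incubated 6 hr at 37 C.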
Hits are given with their value; n = inactive; u = inconclusive; x = no result shown; [ ] = remark or other dose. Hits are enriched below; roughly 3.5% of the tested compounds scored in any of these assays. Unless noted, calls come from the whole dose curve; as a rule, active = well fitted curve in the direction sought with a large enough effect; inconclusive = small, poorly fitted or top-dose-only effect, or another doubt; inactive = no such curve, though single readings can be large; an effect the other way counts as inactive or inconclusive.

SMILES	KDM4E inh	Tau fibril ThT	Tau fibril FP	TRb SRC2 PPI	TexasRed fluor	Tau fluor cs
Cc1cc(O)ccc1Nc1nc2ccccc2nc1Nc1ccc(O)cc1C	25µM	14µM	u	n	n	13µM[quencher]
Cc1ccc2cccc(SCC(=O)NCc3ccco3)c2n1	u	n	n	n	n	n
CCc1ccc(NC(=O)C(NS(=O)(=O)c2cccs2)C(C)C)cc1 (configuration not stated)	x	n	n	n	n	n
O=c1cc(-c2ccc(O)c(O)c2)oc2cc(OC3OC(CO)C(O)C(O)C3O)cc(O)c12 (configuration not stated)	11µM	u	n	n	n	u
O=[N+]([O-])c1ccc(Sc2ncccn2)c([N+](=O)[O-])c1	n	12.6µM	u	n	n	6.31µM[quencher]
Oc1ccccc1/C=N/NC(=S)NC1CC2CCC1C2 (configuration not stated)	25µM	n	n	n	n	u
Cc1ccc2nc3cc([N+](=O)[O-])cc([N+](=O)[O-])c3cc2c1	n	3.16µM	u	n	n	u
CCOc1ccc(/C=C(\C#N)C(=O)Nc2sc3c(c2C(=O)OC)C(C(=O)OC)CC3)cc1OC (configuration not stated)	x	3.2µM	u	n	u	n
Oc1ccc2c(c1)OC(c1ccc(O)c(O)c1)C(O)C2 (configuration not stated)	16µM	u	n	n	n	n
Cc1cc(/C=C2\SC(=S)N(C)C2=O)c(C)n1-c1ccc(O)cc1	n	6.3µM	u	n	n	8.9µM[quencher]
CC(C)(C)C(=O)NC(=S)Nc1ccccc1C(=O)Nc1ccccc1	n	n	n	n	n	n
COc1ccc(N=N/C(=C\O)C(=O)c2cccs2)cc1	n	13µM	n	n	n	u
Brc1cc2c(cc1C1Nc3ccccc3C3C=CCC31)OCO2 (configuration not stated)	n	n	n	n	n	u
CCCCCCc1ccc(C(=O)CCN(C)C)cc1	x	x	x	16µM	n	x
CCCC(=O)Nc1nc(C)c(-c2csc(Nc3ccc(Cl)cc3)n2)s1	n	13µM	n	n	n	14µM[quencher]
CCOc1cc(C(c2c(C)[nH][nH]c2=O)c2c(C)[nH][nH]c2=O)ccc1OC(=O)c1cccc([N+](=O)[O-])c1	n	u	n	u	n	u
[O-]c1c[n+](-c2ccccc2)no1	n	x	n	n	n	n
CN(C(=O)COc1ccccc1)c1nnc(C23CC4CC(CC(C4)C2)C3)s1	n	n	n	n	n	n
COc1cc(/C=N/n2c(-c3ccccc3)n[nH]c2=S)ccc1O	25µM	u	n	n	n	n
CCCN1C(=O)/C(=C/c2c(N3CCNC(=O)C3CC(=O)OC)nc3c(C)cccn3c2=O)SC1=S (configuration not stated)	n	5.62µM	n	n	n	n
COc1cc2c(cc1NC(=O)Nc1ccc(C)cc1)oc1ccccc12	n	n	n	n	n	3.98µM[quencher]
CSc1nncc(/C(C)=N\Nc2ccccc2C)n1	n	0.89µM	n	n	n	n
CCC1=C(OC(=O)N(CC)CC)N2C(=O)OC(=NCc3ccccc3)[C@]2(C)[C@H]2C1=CC[C@H]1C(=O)NC(=O)[C@H]12	n	n	n	n	n	n
O=S(=O)(NCc1ccccc1)c1ccc2[nH]c3c(c2c1)CCCCC3	x	n	n	n	n	u
CCCC(C)(C)NC(=O)CCCCC(=O)NC(C)(C)CCC	n	n	n	n	n	n
SMILES	KDM4E inh	Tau fibril ThT	Tau fibril FP	TRb SRC2 PPI	TexasRed fluor	Tau fluor cs
Oc1ccc(-c2nc3ccc4ccccc4c3c3c2CCC3)cc1O	25.1µM	u	u	n	n	u
CCN(CC)S(=O)(=O)c1ccc2c(c1)N(CC(=O)NCCCN1CCN(c3ccc(OC)cc3)CC1)C(=O)CO2	x	n	n	n	n	n
Cc1ccc(-c2cc(-c3ccccc3Cl)c(C#N)c(N)n2)o1	u	31.6µM	n	n	n	n
COc1cccc(N=Nc2c(=O)[nH]n3c(=O)c4c([nH]c23)CCC4)c1	n	7.1µM	n	n	n	n
O=C(CSc1nncs1)N1CCN(S(=O)(=O)c2ccccc2)CC1	n	n	n	n	n	n
COc1ccc(N2CCN(C(=O)c3cccc4nc(C)oc34)CC2)cc1	n	n	n	n	n	n
